Assay results: PubChem BioAssay (NCATS)
Records with an inconclusive call do not appear. Entries that show only a call come without a potency. The source made the active and inactive calls. Calls follow the shape of the dose curve; as a rule, active = well fitted inhibition curve with a large enough effect; inconclusive = small, poorly fitted or top-dose-only effect; inactive = flat fitted curve, though single readings scatter.

Each compound was assayed on MKL-2 (assay: qHTS assay to identify novel small-molecules to repurpose for Merkel cell carcinoma treatment (AID 1296009; also: nearly all actives have a fitted effect of over 60% in size)). Conditions: MCC and control cell lines, CellTiter-Glo viability, 72 h; series mostly up to 46 µM.
How it was run: (§1)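 Luminescence from CellTiter-Glo, read 10 min after addition at room temperature, reported viability following a 72 hr, 37 degree celsius treatment with NPC or MIPE compounds in titration; values normalized to plate controls.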
With `C1CN2CCC1CC2` the Potency was “inactive”. In the case of `CCC1(CC)C(=O)NC(=O)NC1=O`, the Potency is reported as “inactive”. For `CC(C)(C)OC(=O)c1ncn2c1[C@@H]1CCCN1C(=O)c1c(Br)cccc1-2`, the Potency was “inactive”. In the case of `CN1C(=O)CN=C(c2ccccc2)c2cc([N+](=O)[O-])ccc21`, the Potency is reported as “inactive”. `CCOC(=O)C(c1c(O)c2ccccc2oc1=O)c1c(O)c2ccccc2oc1=O` was tested, and the Potency was “inactive”. With `CNC(C)Cc1ccccc1OC` (stereo not drawn) the Potency was “inactive”. In the case of `ClCc1cccc(Cl)c1`, the Potency is reported as “inactive”. `CC(CC(C(N)=O)(c1ccccc1)c1ccccc1)N(C)C` (stereo not drawn) was tested, and the Potency was “inactive”. In the case of `CC1Sc2c(C(=O)O)c(=O)c3cc(F)c(N4CCNCC4)cc3n21` (stereo not drawn), the Potency is reported as “inactive”. `O=C(CBr)Nc1ccc(Cl)cc1C(=O)c1ccccc1F` was tested, and the Potency was “inactive”. With `COP(=O)(OC)C(O)C(Cl)(Cl)Cl` (stereo not drawn) the Potency was “inactive”. `C[C@H]1CNCCc2ccc(Cl)cc21` was tested, and the Potency was “inactive”. With `COc1cc(N)c(Cl)cc1C(=O)NC1CN2CCC1CC2` (stereo not drawn) the Potency was “inactive”. With `COC(=O)C1=CCCN(C)C1` the Potency was “inactive”. For `C[C@@H]1CN(C2CCC(C#N)(c3ccc(F)cc3)CC2)CC[C@]1(C(=O)O)c1ccccc1` (stereo partly drawn), the Potency was “inactive”. With `CCOC(=O)NC(O)C(Cl)(Cl)Cl` (stereo not drawn) the Potency was “inactive”. In the case of `OC(O)C(Cl)(Cl)Cl`, the Potency is reported as “inactive”. For `ClCCCN1CCN(c2cccc(Cl)c2)CC1`, the Potency was “inactive”. For `C#C[C@]1(O)C=C[C@H]2[C@@H]3CCC4=CC(=O)CC[C@@H]4[C@H]3CC[C@@]21CC`, the Potency was “inactive”. `O=c1[nH]c2cc(Cl)ccc2n1C1CCNCC1` was tested, and the Potency was “inactive”. For `O=C(O)Cc1ccccc1`, the Potency was “inactive”. `CC(C)(O)C(Cl)(Cl)Cl` was tested, and the Potency was “inactive”. For `C[N+]1(CCC(C(N)=O)(c2ccccc2)c2ccccc2)CCCCC1`, the Potency was “inactive”. With `CCc1ccc(C2CCNCC2)cc1` the Potency was “inactive”. With `C[C@]12CC[C@H]3[C@@H](CCC4=CC(=O)CC[C@@H]43)[C@@H]1CC[C@@H]2O` the Potency was “inactive”. In the case of `Cc1ccc(N=CN(C)C=Nc2ccc(C)cc2C)c(C)c1`, the Potency is reported as “inactive”. `COP(=O)(OC)OC=C(Cl)Cl` was tested, and the Potency was “inactive”. In the case of `CCN1CCCC1CNC(=O)C(O)(c1ccccc1)c1ccccc1` (stereo not drawn), the Potency is reported as “inactive”. For `CN(C)C(=O)Oc1cc(OC(=O)N(C)C)cc(C(O)CNC(C)(C)C)c1` (stereo not drawn), the Potency was “inactive”. In the case of `O=C1CN2CCOC2(c2ccccc2Cl)c2cc(Cl)ccc2N1` (stereo not drawn), the Potency is reported as “inactive”. `COP(=S)(OC)Oc1ccc(Sc2ccc(OP(=S)(OC)OC)cc2)cc1` was tested, and the Potency was “inactive”. `O=C(O)c1nn(Cc2ccc(Cl)cc2Cl)c2ccccc12` was tested, and the Potency was “inactive”. For `COCC(=O)N(c1c(C)cccc1C)C(C)C(=O)OC` (stereo not drawn), the Potency was “inactive”. With `NC(=O)OCCCc1ccccc1` the Potency was “inactive”. With `CCN(CC)CCOC(=O)C(C)(c1ccccc1)c1ccccc1` the Potency was “inactive”. In the case of `CCOP(=S)(OCC)O/N=C(\C#N)c1ccccc1`, the Potency is reported as “inactive”. With `O=C(CCCCl)c1ccc(F)cc1` the Potency was “inactive”. In the case of `C[N+]1(C)[C@@H]2CC[C@H]1CC(OC(=O)C(CO)c1ccccc1)C2` (stereo partly drawn), the Potency is reported as “inactive”. For `CC1=C2[C@H]3OC(=O)[C@@H](C)[C@@H]3CC[C@@]2(C)C=CC1=O`, the Potency was “inactive”. With `Sc1ccccc1Cl` the Potency was “inactive”.

These compounds were tested on NIH3T3 in the same assay as above. Conditions: MCC and control cell lines, CellTiter-Glo viability, 72 h; at 44.8 µM (top of the series) unless noted.
How it was run: as §1
With `C1CN2CCC1CC2` the outcome was “inactive”. In the case of `CCC1(CC)C(=O)NC(=O)NC1=O`, the outcome is reported as “inactive”. With `CC(C)(C)OC(=O)c1ncn2c1[C@@H]1CCCN1C(=O)c1c(Br)cccc1-2` the outcome was “inactive”. For `CN1C(=O)CN=C(c2ccccc2)c2cc([N+](=O)[O-])ccc21`, the outcome was “inactive”. `CCOC(=O)C(c1c(O)c2ccccc2oc1=O)c1c(O)c2ccccc2oc1=O` was tested, and the outcome was “inactive”. For `CC(CC(C(N)=O)(c1ccccc1)c1ccccc1)N(C)C` (stereo not drawn), the outcome was “inactive”. `CC1Sc2c(C(=O)O)c(=O)c3cc(F)c(N4CCNCC4)cc3n21` (stereo not drawn) was tested, and the outcome was “inactive”. `O=C(CBr)Nc1ccc(Cl)cc1C(=O)c1ccccc1F` was tested, and the outcome was “inactive”. For `COP(=O)(OC)C(O)C(Cl)(Cl)Cl` (stereo not drawn), the outcome was “inactive”. For `C[C@H]1CNCCc2ccc(Cl)cc21`, the outcome was “inactive”. With `COc1cc(N)c(Cl)cc1C(=O)NC1CN2CCC1CC2` (stereo not drawn) the outcome was “inactive”. `COC(=O)C1=CCCN(C)C1` was tested, and the outcome was “inactive”. For `C[C@@H]1CN(C2CCC(C#N)(c3ccc(F)cc3)CC2)CC[C@]1(C(=O)O)c1ccccc1` (stereo partly drawn), the outcome was “inactive”. For `OC(O)C(Cl)(Cl)Cl`, the outcome was “inactive”. In the case of `ClCCCN1CCN(c2cccc(Cl)c2)CC1`, the outcome is reported as “inactive”. In the case of `O=c1[nH]c2cc(Cl)ccc2n1C1CCNCC1`, the outcome is reported as “inactive”. For `O=C(O)Cc1ccccc1`, the outcome was “inactive”. For `CC(C)(O)C(Cl)(Cl)Cl`, the outcome was “inactive”. `C[N+]1(CCC(C(N)=O)(c2ccccc2)c2ccccc2)CCCCC1` was tested, and the outcome was “inactive”. `Cc1ccc(N=CN(C)C=Nc2ccc(C)cc2C)c(C)c1` was tested, and the outcome was “inactive”. `COP(=O)(OC)OC=C(Cl)Cl` was tested, and the outcome was “inactive”. With `CCN1CCCC1CNC(=O)C(O)(c1ccccc1)c1ccccc1` (stereo not drawn) the outcome was “inactive”. `O=C1CN2CCOC2(c2ccccc2Cl)c2cc(Cl)ccc2N1` (stereo not drawn) was tested, and the outcome was “inactive”. In the case of `COP(=S)(OC)Oc1ccc(Sc2ccc(OP(=S)(OC)OC)cc2)cc1`, the outcome is reported as “inactive”. `O=C(O)c1nn(Cc2ccc(Cl)cc2Cl)c2ccccc12` was tested, and the outcome was “inactive”. With `COCC(=O)N(c1c(C)cccc1C)C(C)C(=O)OC` (stereo not drawn) the outcome was “inactive”. For `NC(=O)OCCCc1ccccc1`, the outcome was “inactive”. In the case of `CCOP(=S)(OCC)O/N=C(\C#N)c1ccccc1`, the outcome is reported as “inactive”.
